Reference: PubChem BioAssay (Tox21)
Records with an inconclusive call do not appear. The source made the active and inactive calls. Unless noted, calls follow the shape of the full dose curve.

Columns and labels:
[1] = qHTS assay to identify small molecule antagonists of the estrogen related receptor signaling pathway with the pleiotropic PPARgamma coactivator (PGC) from Tox21 10K library - cell viability counter screen (AID 1224840; active = well fitted cell-killing curve with a large enough effect in the repeat runs, not every such curve was filed as active; also: nearly all actives have a fitted effect of over 40% in size)
Summary of the method: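 Multiplexed viability counter screen in the PGC/ERR cell line: cells treated with DMSO-dissolved compounds for 17.5 hours at 37 C, then viability measured as CellTiter-Fluor fluorescence.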

[2] = qHTS assay to identify small molecule agonists of the estrogen related receptor signaling pathway with the pleiotropic PPARgamma coactivator (PGC) from Tox21 10K library (AID 1224842; active = well fitted curve in the direction sought with a large enough effect in the repeat runs; an effect the other way counts as inactive or inconclusive; also: nearly all actives have a fitted effect of over 15% in size)
Summary of the method: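 PGC/ERR reporter cells (NTP line) were seeded 2,000 per well, rested 6 h at 37 C/5% CO2, then pin-dosed with compounds in DMSO for 18 h at 37 C; luciferase read by One-Glo luminescence after 30 min at room temperature.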

[3] = target: Thyrotropin receptor (Homo sapiens) (UniProt P16473); experiment: qHTS assay to identify small molecule agonists of the thyroid stimulating hormone receptor (TSHR) signaling pathway (AID 1224843); also: nearly all actives have a fitted effect of over 45% in size; also: potency is read from the fitted curve at half-maximal effect
Chain of Thyrotropin receptor (Homo sapiens) (P16473 whole entry, looked up): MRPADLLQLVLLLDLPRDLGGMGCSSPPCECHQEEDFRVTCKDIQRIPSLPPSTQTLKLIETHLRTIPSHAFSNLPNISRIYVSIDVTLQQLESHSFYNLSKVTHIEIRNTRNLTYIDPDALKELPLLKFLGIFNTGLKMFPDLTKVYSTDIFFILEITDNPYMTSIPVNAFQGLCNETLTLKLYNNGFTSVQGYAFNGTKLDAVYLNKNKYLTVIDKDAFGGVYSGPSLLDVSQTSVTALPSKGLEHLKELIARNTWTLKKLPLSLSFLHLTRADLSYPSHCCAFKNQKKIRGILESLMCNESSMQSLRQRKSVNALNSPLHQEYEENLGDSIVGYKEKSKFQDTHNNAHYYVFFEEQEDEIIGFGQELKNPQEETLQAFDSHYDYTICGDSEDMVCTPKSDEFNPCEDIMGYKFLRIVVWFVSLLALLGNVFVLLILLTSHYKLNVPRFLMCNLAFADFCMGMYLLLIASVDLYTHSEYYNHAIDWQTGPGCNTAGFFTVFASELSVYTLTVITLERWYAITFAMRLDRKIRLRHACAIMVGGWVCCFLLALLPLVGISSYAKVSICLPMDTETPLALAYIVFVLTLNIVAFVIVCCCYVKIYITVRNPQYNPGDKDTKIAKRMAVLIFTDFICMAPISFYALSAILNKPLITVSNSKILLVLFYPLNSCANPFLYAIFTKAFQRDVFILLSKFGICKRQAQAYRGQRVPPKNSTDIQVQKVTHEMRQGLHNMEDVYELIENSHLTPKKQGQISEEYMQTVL
Summary of the method: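 Using 15 concentrations per compound in triplicate, cAMP production was monitored in TSHR-HEK293 cells after 30 min compound incubation at RT; HTRF reagents followed, with fluorescence intensity recorded after 1 h.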

[4] = qHTS assay to identify small molecule agonists of the hypoxia (HIF-1) signaling pathway - cell viability counter screen (AID 1224844); also: nearly all actives have a fitted effect of over 50% in size
Summary of the method: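 Cytotoxicity was measured in parallel with the HRE-driven beta-lactamase readout: after 17 hrs of compound exposure at 37C, HRE-bla ME-180 cells received CellTiter-Glo and luminescence was recorded 30 min later.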

[5] = qHTS assay to identify small molecule agonists of H2AX (AID 1224845; active = well fitted activation curve with a large enough effect in the signal ratio in the repeat runs, not every such curve was filed as active; the % refers to the signal ratio)
Summary of the method: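 Wild-type CHO-K1 cells plated overnight, then exposed 3 hr at 37C to compounds at 15 concentrations (0.76% DMSO). Lysed, then HTRF anti-pH2AX(S139)-cryptate/anti-H2AX-d2 detection after 24 hr at room temperature; emissions 665 and 620 nm.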

[6] = qHTS assay to identify small molecule agonists of H2AX - cell viability counter screen (AID 1224847); also: top concentration of the series differs between compounds; nearly all actives have a fitted effect of over 30% in size
Summary of the method: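 For this counter screen, overnight-attached CHO-K1 cells received test compounds (15 concentrations, 0.76% DMSO final); 3 hr later at 37C, CellTiter-Glo reagent was added and luminescence recorded after 30 min at room temperature.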

[7] = qHTS assay to identify small molecule antagonists of the estrogen related receptor (ERR) signaling pathway from Tox21 library (AID 1224848; active = well fitted curve in the direction sought with a large enough effect in the repeat runs; an effect the other way counts as inactive or inconclusive; also: nearly all actives have a fitted effect of over 50% in size)
Summary of the method: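 Tox21 10K compounds in DMSO tested for ERR pathway antagonism in NTP's ERR cell line; 18 h, 37 C exposure; ONE-Glo luminescence.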

[8] = qHTS assay to identify small molecule agonists of the estrogen related receptor (ERR) signaling pathway from Tox21 library (AID 1224849); conditions: ERR reporter cell line, ONE-Glo luciferase, 18 h; at 92.4 µM (top of the series) unless noted; also: nearly all actives have a fitted effect of over 15% in size
Summary of the method: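 Cells carrying the ERR reporter were plated and allowed to settle for 6 h, exposed to library compounds for 18 h at 37 C, then lysed with ONE-Glo and luminescence measured.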

[9] = qHTS assay to identify small molecule agonists of the hypoxia (HIF-1) signaling pathway (AID 1224846; active = well fitted activation curve with a large enough effect in the signal ratio in the repeat runs, not every such curve was filed as active; the % refers to the signal ratio)
Summary of the method: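 Compounds from the Tox21 10K library, dissolved in DMSO, are tested for induction of a hypoxia response element–controlled beta-lactamase reporter in ME-180 cells. Exposure lasts 17 hrs at 37C after a 5 hr settling period, followed by CCF4-AM FRET substrate.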

[10] = qHTS assay to identify small molecule antagonists of the estrogen related receptor signaling pathway with the pleiotropic PPARgamma coactivator (PGC) from Tox21 10K library (AID 1224841; call rule not given here; also: actives are mostly falling curves and most rising ones were filed inactive; nearly all actives have a fitted effect of over 50% in size)
Summary of the method: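 Steps: plate 2,000 PGC/ERR cells per well; incubate 6 h at 37 C with 5% CO2; transfer compounds from DMSO stocks by pin tool; incubate 18 h at 37 C; add One-Glo; measure luminescence 30 min later.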
% is scaled to controls: 0 for no effect and ±100 for the full control effect.

CN(C)CCC[C@@]1(c2ccc(F)cc2)OCc2cc(C#N)ccc21
inactive: outcome [1] | Potency [2] | Potency [3] | outcome [4] | outcome [5] | outcome [6] | outcome [7] | activity change, positive = activation [8] -3.55% [at 42.5 µM]

CCCCCC(CC)OC(=O)CCCOc1ccc(Cl)cc1Cl (stereo not given)
inactive: outcome [1] | Potency [2] | outcome [4] | outcome [5] | outcome [6] | outcome [7] | activity change, positive = activation [8] 6.42%

N=C(N)N1CCc2ccccc2C1
inactive: viability change, negative = cytotoxic [1] -0.866% [at 8.39 µM] | activation [2] 0.335% [at 8.39 µM] | activation [3] -1.09% [at 8.39 µM] | activity change, negative = cytotoxicity [4] 5.71% [at 6.97 µM] | activation (H2AX phosphorylation) [5] 0.461% [at 14 µM] | activity change, negative = cytotoxicity [6] 1.46% [at 14 µM] | activity, negative = inhibition [7] 3.19% [at 8.39 µM] | activity change, positive = activation [8] 1.78% [at 8.39 µM]

O=c1c(O)c(O)c1=O
active: Potency [3] 27.3 µM
inactive: outcome [1] | outcome [4] | outcome [5] | outcome [9] | outcome [6]

O=c1[nH]c(=O)c2cn[nH]c2[nH]1
inactive: outcome [1] | Potency [10] | Potency [2] | outcome [4] | outcome [5] | activity change, positive = activation [8] -22.5%

CC(CC(=O)Cl)CC(C)(C)C (stereo not given)
inactive: outcome [1] | Potency [10] | outcome [4] | outcome [5] | outcome [9] | outcome [6] | outcome [7] | activity change, positive = activation [8] 5.62%

COc1ccc(Cl)cc1C
inactive: outcome [1] | Potency [10] | Potency [2] | outcome [4] | outcome [5] | outcome [9] | outcome [6] | outcome [7] | activity change, positive = activation [8] 7.2%

O=C(O)CCC(=O)Nc1ccc(S(=O)(=O)Nc2nccs2)cc1
inactive: outcome [1] | Potency [10] | Potency [2] | outcome [4] | outcome [5] | outcome [6] | outcome [7] | activity change, positive = activation [8] 8.26% [at 42.5 µM]

CN1C(CCl)Nc2cc(Cl)c(S(N)(=O)=O)cc2S1(=O)=O (stereo not given)
inactive: outcome [1] | Potency [10] | Potency [2] | outcome [5] | outcome [9] | outcome [6] | outcome [7] | activity change, positive = activation [8] 0.151% [at 42.5 µM]

CC(C)OCCO
inactive: outcome [1] | Potency [10] | Potency [2] | outcome [4] | outcome [5] | outcome [6] | outcome [7] | activity change, positive = activation [8] 6.53%

C=CCCCCCCCCCCCCCC
inactive: viability change, negative = cytotoxic [1] 2.94% [at 19 µM] | activation [2] -5.23% [at 19 µM] | activation [3] 2.45% [at 19 µM] | activity change, negative = cytotoxicity [4] -3.81% [at 15.8 µM] | activation (H2AX phosphorylation) [5] -0.234% [at 31.6 µM] | activation [9] -0.445% [at 15.8 µM] | activity change, negative = cytotoxicity [6] 0.186% [at 31.6 µM] | activity, negative = inhibition [7] 3.1% [at 19 µM] | activity change, positive = activation [8] 1.6% [at 19 µM]

C[C@@H](CN1CC(=O)NC(=O)C1)N1CC(=O)NC(=O)C1
inactive: outcome [1] | Potency [10] | Potency [2] | outcome [4] | outcome [5] | outcome [9] | outcome [6] | outcome [7] | activity change, positive = activation [8] 3.58% [at 42.5 µM]

Cc1cc(=O)oc2cc(O[C@@H]3SC[C@@H](O)[C@H](O)[C@H]3O)ccc12
inactive: outcome [1] | Potency [3] | outcome [4] | outcome [5] | outcome [9] | outcome [6]

CC(C)C[P+](C)(CC(C)C)CC(C)C
inactive: outcome [1] | Potency [2] | Potency [3] | outcome [5] | outcome [9] | outcome [6] | outcome [7] | activity change, positive = activation [8] -12.2%

O=C(O)P(=O)(O)O
inactive: outcome [1] | Potency [3] | outcome [4] | outcome [5] | outcome [9]

C[Si](C)(C)O[Si](O)(O)O
inactive: outcome [1] | Potency [10] | Potency [2] | outcome [5] | outcome [9] | outcome [6] | outcome [7] | activity change, positive = activation [8] 4.29%

CC(C)c1cc(C(C)C)cc(C(C)C)c1
inactive: outcome [1] | Potency [10] | Potency [2] | outcome [4] | outcome [5] | outcome [9] | outcome [6] | outcome [7] | activity change, positive = activation [8] 7.19%

CC(C)(C)c1ccc(N)cc1
inactive: outcome [1] | Potency [10] | Potency [2] | outcome [5] | outcome [9] | outcome [6] | outcome [7]

CC(=O)c1c(C)cc(C(C)(C)C)cc1C
inactive: outcome [1] | Potency [10] | Potency [2] | outcome [4] | outcome [5] | outcome [9] | outcome [7] | activity change, positive = activation [8] -1.7%

Nc1nc(Cl)cc(Cl)n1
inactive: outcome [1] | Potency [10] | Potency [2] | outcome [4] | outcome [5] | outcome [9] | outcome [7] | activity change, positive = activation [8] -1.17%

CN(C)c1cc(NC(=O)CNC(C)(C)C)c(O)c2c1C[C@H]1C[C@H]3[C@H](N(C)C)C(=O)C(C(N)=O)=C(O)[C@@]3(O)C(=O)C1=C2O
inactive: outcome [1] | Potency [10] | outcome [4] | outcome [9] | outcome [6] | outcome [7] | activity change, positive = activation [8] 1.19% [at 42.5 µM]

C=CCON/C(CCC)=C1\C(=O)CC(C)(C)C(C(=O)OC)=C1O
inactive: outcome [1] | Potency [3] | outcome [4] | outcome [5] | outcome [9]

CCO[Si](CC(C)C)(OCC)OCC
inactive: outcome [1] | Potency [10] | Potency [2] | outcome [4] | outcome [5] | outcome [6] | activity change, positive = activation [8] -27.2%

C=CC(=O)OCCOCCOCC
inactive: outcome [1] | Potency [10] | Potency [2] | outcome [4] | outcome [5] | outcome [9] | outcome [6] | outcome [7]
